Laboratory results from PubChem BioAssay AID758 (NMMLSC, 2007).
Out of some 190,000 compounds screened, about 110 (0.058%) were called active. Inconclusive results (about 2%) are left out. This is one part of a sample in which actives are shown more often than they occur. Values without a mark were called inactive.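 The calls were made as follows: active = fluorescent GTP binding to Rab7 beads changed by at least 20 points from the 100% baseline, either direction, mostly lower; inconclusive = compound itself probably fluorescent, or too few beads counted; inactive = the rest.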

tested on: Rab7 GTPase wild type (dog), Bodipy-FL-GTP binding; test: modulators of GTP binding to Rab7, primary screen, biochemical, wildtype, multiplex bead flow cytometry (AID 758); conditions: GST-Rab7 beads, fluorescent GTP binding, at 10 µM, actives lie on both sides, untreated = 100%, excess cold GTP = 0%;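 also: median green fluorescence of bound Bodipy-FL-GTP per Rab7 bead population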

SMILES	GTP binding activity (percent of control)
CCN(Cc1ccccc1)S(=O)(=O)c1cc(C(=O)O)ccc1OC	107%
CCOc1cnc(-c2c(-c3ccccc3Cl)noc2C)o1	96%
O=C(Nc1ccccc1F)c1ccccc1-c1ccc(C(F)(F)F)cc1	103%
CCCCC(CC)CNC(=O)C(=O)C1C(=O)Nc2ccccc21 (stereo unspecified)	103%
NC(=O)c1ccccc1NC(=O)c1ccccc1F	99%
CSc1ccc(CN2C(=O)NC3(CCCCCC3)C2=O)cc1	97%
Cc1ccccc1OCCC(=O)OCC(=O)NC(C)c1ccccc1 (stereo unspecified)	95%
C/C(=N\Nc1nc(N2CCOCC2)nc(N2CCOCC2)n1)c1ccc([N+](=O)[O-])cc1	96%
COc1cccc(C(O)Cc2nc3ccccc3n2C)c1OC (stereo unspecified)	96%
Cc1ccc(NC(=O)CNCc2ccccn2)cc1S(=O)(=O)N(C)C	101%
CC(C)(C)c1cnnn1-c1ccc([N+](=O)[O-])cc1	94%
O=C(CCC(=O)OCc1ccc(Cl)cc1)Nc1ccccc1	102%
Oc1ccc(-c2nncn2-c2ccccc2)cc1	99%
Cc1cccc(NS(=O)(=O)c2ccc(C)c(C(N)=O)c2)c1	102%
C=CCN(Cc1nc(-c2cc(OC)c3c(c2)OCO3)oc1C)C1CCS(=O)(=O)C1 (stereo unspecified)	92%
CCN(CC(=O)Nc1ccc(Cl)c(S(=O)(=O)N(C)C)c1)Cc1nc2ccccc2c(=O)[nH]1	105%
CCSC1=NCCN1S(=O)(=O)c1ccc(F)cc1	105%
CC(=O)c1cc(C#N)c(SCC(=O)Nc2nccs2)nc1C	96%
CCN(CC)CCCSc1nc2ccccc2s1	104%
COC(=O)c1ccc(COC(=O)c2cnccn2)cc1	105%
Cc1ccc(C(=O)Cn2cccn2)cc1	106%
O=[N+]([O-])/C(N=Nc1ccccc1)=N\Nc1ccccc1	101%
C[C@H](NC(=O)c1ccccc1Cl)C(=O)OCCOc1cccc(Cl)c1	94%
Cc1cccc(N2CCN(c3ccc(NC(=O)/C=C\C(=O)O)cc3)CC2)c1	97%
CC(=O)NC(=S)NNC(=O)c1ccc(Br)cc1	108%
CCOc1c(CNCc2ccc(C(=O)O)cc2)cccc1OC	103%

SMILES	GTP binding activity (percent of control)
CC(C)CNC(=O)/C=C/C(=O)O	105%
CCOC(=O)CCCNC(=O)COC(=O)/C=C/c1ccc2c(c1)OCO2	90%
COc1cc2[nH]c(=O)n(Cc3ccc(C(=O)NC4CCN(Cc5ccccc5)CC4)cc3)c(=O)c2cc1OC	104%
CSc1ncccc1C(=O)NC1CCCCCC1	100%
CC(=O)c1c(C)[nH]c(C(=O)OCC(=O)NCCC(C)C)c1C	95%
CCOC(=O)c1ccc(NC(=O)c2cc(=O)[nH]c3ccccc23)cc1	94%
C=CCn1nc(-c2ccccc2)c2c(C)onc2c1=O	100%
Fc1cccc(CSc2nnc3ccc(-c4ccncc4)nn23)c1	94%
Cc1ccc(NC(=S)NC(=O)c2ccc(-c3ccccc3)cc2)c(C)c1	100%
COCCN(CCOC)S(=O)(=O)c1ccc(C(=O)Nc2nc3c(s2)CCc2ccccc2-3)cc1	99%
Cc1ccc(CN2CCN(Cc3ccc(OCCO)cc3)CC2CCO)o1 (stereo unspecified)	104%
O=C(c1cccc(S(=O)(=O)N2CCCC2)c1)N(Cc1ccco1)C1CCS(=O)(=O)C1 (stereo unspecified)	97%
O=C(CC1C(=O)NCCN1Cc1ccc(-c2ccccc2)cc1)NCc1ccncc1 (stereo unspecified)	96%
O=[N+]([O-])c1cc(S(=O)(=O)CCCN2CCOCC2)ccc1F	95%
Cc1ccc(/C=N/NC(=O)Cn2ccc(C(F)(F)F)n2)o1	105%
COc1ccccc1-c1nc(SC)n[nH]1	97%
COc1ccc(NS(=O)(=O)c2cc(NC(=O)CC(=O)c3ccc([N+](=O)[O-])cc3)ccc2C)cc1	106%
CC1=CC=CN2C1=NC(=O)CC2(C)C(=O)N(CC(=O)NC1CCCC1)c1ccccc1C (stereo unspecified)	104%
C=CCN(CC=C)S(=O)(=O)c1ccc(C(=O)Nc2sc3c(c2C(N)=O)CCCCC3)cc1	103%
COc1c(F)c(F)c(C(=O)O)c(Nc2ccccc2C)c1F	96%
Cc1cc(=O)n2[nH]c(-c3sccc3-n3c(C)ccc3C)cc2n1	91%
Cc1ccc(NC(=O)c2ccc(Oc3ncccn3)cc2)cc1	97%
Clc1cccc(-c2nc(NCC3CCCO3)c3ccccc3n2)c1 (stereo unspecified)	96%
Cc1cccc(/C(N)=N/OC(=O)c2ccccc2Cl)c1	95%
CSc1cccc(NC(=S)N(Cc2ccccc2)Cc2ccccn2)c1	104%
CCC(C)(C)NC(=O)CN(Cc1cccs1)C(=O)CNS(=O)(=O)c1ccc(F)cc1	98%

SMILES	GTP binding activity (percent of control)
c1ccc(Cc2cc[n+](Cc3ccccc3)cc2)cc1	106%
CCN(CCn1cccn1)Cc1cn[nH]c1-c1ccc(OC)cc1F	97%
CCc1ccc(CN(C)C(=O)CCc2nnc(-c3ccc(-c4ccccc4)cc3)o2)nc1	96%
CC(=O)NCC(=O)N1CCCC(C(=O)c2ccc3c4c(cccc24)CC3)C1 (stereo unspecified)	98%
CCN(CC)S(=O)(=O)c1ccc(NC(=O)c2cccnc2Cl)c(NC(=O)c2cccnc2Cl)c1	91%
CC(C)N1CCC(N2CCN(Cc3cccnc3)CC2CCO)CC1 (stereo unspecified)	104%
OCCNCc1cccc(OCc2ccccc2Cl)c1	97%
Cc1nnc(SCC(=O)NNC(=O)c2ccc(Cl)cc2)n1CC1CCCO1 (stereo unspecified)	100%
CC1(C)C2CCC1(C)C(OC(=O)c1ccc(O)cc1)C2 (stereo unspecified)	97%
COc1ccc(CNC(=O)COC(=O)/C=C/c2ccc(S(=O)(=O)N3CCOCC3)cc2)cc1	100%
Cc1ccccc1NC(=O)c1nn(-c2ccc(F)c(F)c2)ccc1=O	95%
CCn1c(SCc2ccccc2)nc2c(c1=O)SCC2	94%
CC(C)(C)C(=O)NCCCNc1ccc([N+](=O)[O-])cc1	94%
CN1CCN(S(=O)(=O)c2cccc(C(=O)O)c2)CC1	98%
Cn1cnnc1SCC(=O)Nc1ccc(N2CCOCC2)cc1	98%
CCc1ccc(/C=C2\SC(N3CCOCC3)=NC2=O)cc1	94%
Cc1[nH]nc(SCC(=O)NCC(C)C)c1[N+](=O)[O-]	96%
COc1cc(OC)cc(-c2nc(=S)n3ccsc3n2)c1	99%
CCc1nc2ccccc2c(C(=O)OC2CCCCC2=O)c1C (stereo unspecified)	99%
O=C(Cc1ccccc1Cl)N1CCN(c2ccccn2)CC1	98%
CN(C)c1ccc(C2Nc3ccccc3C(=O)N2NS(=O)(=O)c2ccccc2)cc1 (stereo unspecified)	95%
COc1ccc(/C=N/S(=O)(=O)c2ccccc2)cc1OC	97%
COC(=O)CCC(=O)N1CCCC(CO)(Cc2ccccc2)C1 (stereo unspecified)	98%
COc1ccc(-c2[nH]ncc2CN(Cc2nccn2C)C(C)C)cc1F	100%
Cc1ccccc1NS(=O)(=O)CCCCC(Cl)(Cl)Cl	96%
Cc1cccc(N2CCN(c3ccc(C(N)=O)cc3[N+](=O)[O-])CC2)c1C	95%

SMILES	GTP binding activity (percent of control)
NS(=O)(=O)c1cccc(NC(=O)COC(=O)/C=C/c2ccco2)c1	94%
CC(OC(=O)CCc1nc(=O)c2ccccc2n1C)C(=O)NCc1ccc2c(c1)OCO2 (stereo unspecified)	97%
COCCCNc1nc2c(-c3cccc(C(F)(F)F)c3)nnn2c2ccccc12	105%
O=C(c1snnc1-c1ccccc1)N1CCOCC1	100%
O=C(O)/C=C/C(=O)NNc1ccc([N+](=O)[O-])cc1	96%
CCCN(CCC)CCCNC(=O)CNC(=O)c1nn(-c2ccc(OC)cc2)c(=O)c2ccccc12	95%
Cc1cc(C)c(S(=O)(=O)N2CCOCC2)cc1C	101%
Cc1nc2sc3c(c2c(=O)n1NC(=O)CCl)CCCC3	90%
COc1ccc2c(c1)CCC/C2=N\OC(=O)c1ccccc1F	105%
OCC1(Cc2ccccc2C(F)(F)F)CCN(Cc2cccc3cnccc23)CC1	96%
C=CCN(CC=C)S(=O)(=O)c1ccc(C(=O)Nc2nc3c(s2)CCc2ccccc2-3)cc1	27% (active)
C/C(CC(=O)N1CCN(C=O)CC1)=N\NC(=O)c1ccc(Br)cc1	102%
Cc1ccc(CN2CCN(Cc3ccccc3-c3ccco3)CC2CCO)o1 (stereo unspecified)	104%
CCc1c(SCCC(=O)O)nc2ccccc2c1C	99%
O=C(CS(=O)(=O)c1ccccc1)Nc1ccc(S(=O)(=O)Nc2ccccn2)cc1	107%
Cc1ccc(C(=O)N/C(=C\c2cccs2)C(=O)NCCc2ccccn2)cc1C	106%
COC(=O)c1ccc(CN2CCC(CO)(Cc3ccc(OC)cc3)CC2)cc1	103%
CCCCn1c(N)c(N2CCOCC2)c(=O)n(CC(=O)NCCc2ccccc2)c1=O	105%
Cc1cccc(C(=O)OCC(=O)NCC(C)C)c1O	96%
CC(O)c1cccc(NC(=O)Cc2cccc3ccccc23)c1 (stereo unspecified)	93%
CCN(CC)CCNS(=O)(=O)c1ccc(/C=C/C(=O)O)cc1	98%
CC(=O)Nc1ccc(Nc2nc3c(S(=O)(=O)c4ccc(C)c(C)c4)nnn3c3ccccc23)cc1	97%
Cc1c(-c2cccc(Cl)c2)nc2ccccc2c1C(=O)OCC(=O)N(C)C1CCS(=O)(=O)C1 (stereo unspecified)	105%
